From PubChem
Shown are actives, neighbours in structure and some others; about 3.9% of the full set was active somewhere.
BRCA1 expr act: BRCA1 expression activation. 380,000 tested, 1.1% active. AID 624202. Potency, µM (highest dose often 46.1 µM), for inactives: at the highest dose activation, actives largely listed as activators. MCF7-BRCA1-FFLuc reporter, luminescence, 48 h; response scale: scaled: vehicle 0%, 10 µM genistein 100%; note: nearly all actives have a fitted effect of over 80% in size
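MCF7-BRCA1-FFLuc cells, 2000/well in phenol-red-free MEM, attached 2 h then treated 48 h at 37 C. Luciferase luminescence read 15 min after reagent; normalized to genistein maximum activation (10microM) and DMSO, concentration-response fitted.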
VDR inhibitor: blocks the human vitamin D receptor. P11473. VDR-SRC2-3 peptide fluorescence polarization, 2 h. Potency, µM, without a hit: max response, negative = inhibition, usual class: inhibitors. 400,000 tested, 0.93% active. AID 504847; note: % is set by controls: 0 for no effect and ±100 for the full control effect
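Two reagent solutions held at 4 deg C in the dark were dispensed, compounds pinned at 23 nl, and the mixture incubated 2 h at room temperature. Read-out: fluorescence polarization of VDR–SRC2-3 peptide binding.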
PLK1 PBD inh: inhibitors of human PLK1 polo-box domain binding; P53350; Plk1 PBD binding of FITC phosphopeptide, fluorescence polarization; Potency, µM, inactives show max response, negative = inhibition, hits mostly inhibitors; 360,000 tested, 2.8% active; AID 720504; note: series mostly up to about 57 µM; % is set by controls: 0 for no effect and ±100 for the full control effect; nearly all actives have a fitted effect of over 65% in size
Target sequence (P53350 whole entry, looked up, the tested form may be a part): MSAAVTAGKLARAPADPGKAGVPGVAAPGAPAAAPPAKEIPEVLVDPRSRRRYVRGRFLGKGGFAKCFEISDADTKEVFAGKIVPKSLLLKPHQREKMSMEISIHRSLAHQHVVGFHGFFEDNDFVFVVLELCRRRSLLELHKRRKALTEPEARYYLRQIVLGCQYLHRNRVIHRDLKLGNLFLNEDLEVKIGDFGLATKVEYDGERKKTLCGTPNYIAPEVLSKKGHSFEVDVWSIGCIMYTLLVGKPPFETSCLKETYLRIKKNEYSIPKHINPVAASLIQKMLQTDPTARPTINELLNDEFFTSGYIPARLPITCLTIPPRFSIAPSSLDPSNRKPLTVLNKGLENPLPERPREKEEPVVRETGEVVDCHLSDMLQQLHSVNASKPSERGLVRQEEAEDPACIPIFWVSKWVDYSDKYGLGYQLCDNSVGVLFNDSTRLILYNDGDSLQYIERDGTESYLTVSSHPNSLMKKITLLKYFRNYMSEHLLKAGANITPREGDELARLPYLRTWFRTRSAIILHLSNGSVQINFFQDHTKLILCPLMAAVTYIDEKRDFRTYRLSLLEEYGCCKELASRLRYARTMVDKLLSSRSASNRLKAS
Tb PFK block: inhibitors of T. brucei phosphofructokinase. 330,000 tested, 0.17% active. AID 485367. T. brucei PFK, ADP-Glo luminescence. Potency, µM (top dose mostly 57.5 µM), inactives show at the top dose activity, negative = inhibition, actives largely listed as inhibitors;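 note: 0% = uninhibited 1x PFK enzyme wells and -100% = no-enzyme wells; nearly all actives have a fitted effect of over 60% in size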
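Activity is normalized to no-enzyme wells (full inhibition) and 1.25 nM enzyme wells (no inhibition). Reaction: 0.5 mM F6P, 0.1 mM ATP, 45 min RT, ADP-Glo luminescence; concentration-response curves fitted and classed by quality.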
Starred values were filed as active, the others as inactive; ? = inconclusive; · = no result given; [ ] = dose if it differs, or a comment. Calls come from the whole dose curve; as a rule, active = well fitted curve in the direction sought with a large enough effect; inconclusive = small, poorly fitted or top-dose-only effect, or another doubt; inactive = no such curve, though single readings can be large; an effect the other way counts as inactive or inconclusive. Potency is the fitted concentration of half-maximal effect.

SMILES | BRCA1 expr act | VDR inhibitor | PLK1 PBD inh | Tb PFK block
O=C(O)c1cccc(Nc2ccncc2[N+](=O)[O-])c1 | 1% | ? | 24µM* | 5%
CC(=O)Nc1ncnc2c1c(-c1ccc(Cl)cc1)nn2C(C)(C)C | -7% | -31% | -6% | -6%
O=CNC1(c2ccccc2)CCCCC1 | -2% | -8% | -4% | ·
Cn1c(COc2cccc3cccnc23)nnc1SCC(=O)O | -2% | -17% | 27µM* | -4%
O=c1cc(-c2cccc(F)c2)[nH]c2cc(Cl)ccc12 | · | 0% | · | ·
CSc1nc(N2CCN(CCO)CC2)c2sc3nc(-c4ccco4)c4c(c3c2n1)CCC4 | · | · | · | 2%
CN(C)c1ccc(Nc2nc(-c3cccnc3)cs2)cc1 | -9% | -9% | -3% | -4%
O=c1cccccc1NN=C1CCCCCC1 | 10µM* | 0% | -4% | -6%
CCC(C(=O)NC1CC1)n1nc(C)c2c(C)n(-c3ccc(C)cc3)nc2c1=O (centres undefined) | -2% | -8% | 3% | 1%
O=C(O)c1ccc(N[C@@H]2OC[C@@H](O)[C@@H](O)[C@@H]2O)cc1 | · | 3% | · | ·
O=C(O)Cc1sc(Nc2ccccc2Cl)nc1-c1ccccc1 | 30% | -17% | · | ·
COc1cc(OC)c(C(=O)C=Cc2ccc(OC)c(OC)c2)c(OC)c1 | -92% | 27% | -16% | ·
O=C(Cn1nnc2ccccc21)NCc1ccccc1 | ? | 9% | -9% | 3%
CSc1ccccc1C(=O)Nc1ccccc1C(=O)NC(C)C | -21% | 79µM* | 30µM* | 0%
O=S1(=O)[C@H]2C[C@@H]3C=C[C@@]2(CN1Cc1ccc(F)cc1)O3 | -2% | ? | 24µM* | -1%
CCOC(=O)c1cccc(NC(=O)c2cc3cc4ccc(C)cc4nc3o2)c1 | 14% | -5% | · | ·
COC(=O)c1cc(C)sc1NC(=O)c1ccco1 | -2% | 11% | -18% | -9%
c1ccc(Cn2cnc3ccccc32)cc1 | 17% | -17% | -5% | -7%
Cc1ccc(NC(=S)NC(=O)C2CCCCC2)c(Br)c1 | ? | 18% | -2% | 2%
C=CCOc1c(Cl)cc(CNc2ccc(N(C)C)cc2)cc1OC | -82% | 2.2µM* | -9% | -2%
N#CCn1nnc(-c2ccc3c(c2)OCO3)n1 | 36% | -9% | 2% | -3%
O=C(OCc1ccccc1)/C(=C/c1cccc2ccccc12)NC(=O)c1ccccc1 | -15% | 5% | -10% | 0%
CCOC(=O)C(Cc1ccccc1)NC(=O)CCc1c(C)nc2nc(C)nn2c1C (centres undefined) | -3% | ? | 27µM* | 1%
CCOc1cc(CNc2ccc(N3CCCC3)cc2)cc(Cl)c1OC | -92% | ? | -23% | 1%
CC(C)CCNC(=O)C1CCN(C(=O)N2CCOc3ccc(Cl)cc32)CC1 | · | -4% | · | ·
SMILES | BRCA1 expr act | VDR inhibitor | PLK1 PBD inh | Tb PFK block
Clc1ccc(-c2nc3ccc(Cl)cn3c2Cc2cccc(Cl)c2)cc1 | 25% | · | -13% | ·
COC(=O)C(NC(=O)CNS(=O)(=O)c1ccc(Br)cc1)c1ccccc1 (centres undefined) | -27% | 0% | 27µM* | 6%
C=CCn1c(NC(=O)c2ccccc2Cl)c(C#N)c2nc3ccccc3nc21 | -71% | 35µM* | -29% | -14%
COc1ccc(C2=NCN(c3ccc(C)cc3)C(=S)N2)cc1 | 4µM* | 3% | 1% | 2%
CC1(C)[C@@H]2CC[C@]1(C)[C@@H](OC(=O)CSC#N)C2 | · | 50µM* | · | ·
CCOC1=C2CN(S(=O)(=O)c3ccccc3)[C@H](c3ccccc3)C[C@H]2n2c(=O)n(-c3ccccc3)c(=O)n2C1 | 1% | · | -2% | ·
C=C(C)C(=O)Oc1ccc(N=Nc2ccc(C)cc2)ccc1=O | -35% | ? | 21µM* | ·
CCc1ccc(NC(=O)C(=O)NNC(=O)c2ccc(OC)cc2)cc1 | -2% | 10% | -4% | 5%
COC(=O)COc1cccc(NC(=O)c2ccc(Cl)cc2)c1 | 0% | ? | 30µM* | 1%
COc1cccc(CN2CC(C(=O)NCCOc3cccnc3)CCC2=O)c1 (centres undefined) | 11% | -27% | 17µM* | 0%
CCOC(=O)C1=C(CSc2nc3c(cc2C#N)CCC3)OC(N)=C(C#N)C1c1ccccc1 (centres undefined) | 4% | 9% | 17µM* | 0%
CN(CC(=O)Nc1ccc(N2CCOCC2)cc1)CC(=O)Nc1ccc(N2CCOCC2)cc1 | 16% | -4% | -14% | -7%
N#C/C(=C\c1ccc(OCc2ccc(Br)cc2)cc1)C(=O)Nc1cccc(C(=O)O)c1 | 7.1µM* | ? | 21µM* | 1%
CCOC(=O)c1cccc(NC(=O)CSc2cc(=O)n(C)c3ccccc23)c1 | · | 5% | · | ·
Cc1cccc(NC(=O)C2C3CCCCC32)c1 (centres undefined) | 10µM* | -12% | -1% | 2%
Cc1cc(Br)ccc1-n1[nH]c(C)c(C=Nc2cccc3nsnc23)c1=O | -56% | -18% | 27µM* | -6%
OCCCNCc1ccc(Cl)cc1Cl | 9% | 9% | 30µM* | 0%
C[C@H]1CN([C@@H](C)CO)C(=O)CCCn2cc(nn2)CO[C@@H]1CN(C)C(=O)Cc1ccccc1 | -1% | · | -13% | ·
S=c1[nH]nc(-c2ccc(Cl)cc2Cl)n1Cc1ccccc1 | -22% | 28µM* | 3.8µM* | -1%
CCOC(=S)N/C(=N\S(=O)(=O)c1ccccc1)c1ccccc1 | -20% | -29% | 19µM* | 0%
NC(=O)c1ccsc1NC(=O)CSc1nnc(Nc2ccccc2)s1 | -6% | 2% | -16% | 7%
CC(C)N(CCCNC(=O)CC1Oc2ccccc2NC1=O)Cc1ccccc1 (centres undefined) | -17% | -23% | 27µM* | -3%
O=C(/C=C/c1ccc(O)c(O)c1)O[C@H](Cc1ccc(O)c(O)c1)C(=O)O | · | · | · | 17µM*
CCc1ccc(CNC(=O)c2ccc(NC(=O)N3CCSc4ncccc43)cc2)cc1 | · | 5% | · | ·
Cc1cc2c(cc1S(=O)(=O)N1CCN(c3cccc(C)c3C)CC1)OCC(=O)N2 | -23% | -15% | 0% | -5%
SMILES | BRCA1 expr act | VDR inhibitor | PLK1 PBD inh | Tb PFK block
CCOC(=O)c1sc(Nc2ccc(OCC)cc2)nc1C | 30% | -4% | 3% | -1%
Oc1ccc(CNc2ccccc2)c2cccnc12 | -90% | ? | 7.5µM* | -1%
Cc1cccc(CNS(=O)(=O)c2ccc(-c3ccc(=O)[nH]n3)s2)c1 | -2% | -30% | 24µM* | 0%
Cc1ccc(NCCCn2ccc(NC(=O)OCc3ccccc3)nc2=O)cc1C | 4% | -3% | -7% | ·
O=C(Nc1ccc(NC(=O)C2CC2)cn1)c1ccccc1Cl | 13µM* | 16% | 24µM* | 4%
CCOc1ccc(OCCC(=O)OCC(=O)Nc2ccc3c(c2)OCCO3)cc1 | 1% | -3% | -6% | 10%
O=C(Nc1ccccc1C(=O)O)c1cccc(NC(=O)c2ccccc2Br)c1 | 24% | 8% | -16% | 3%
CO[C@H]1C([C@@]2(C)O[C@@H]2CC=C(C)C)[C@]2(CC[C@H]1OC(=O)/C=C/C=C/C=C/C=C/C(=O)O)CO2 (some centres undefined) | · | 35µM* | · | ·
Cn1c(-c2ccc(N)cc2)nc2ccccc21 | 96% | 2% | -8% | 3%
CC(=O)Nc1ccc2nc(-c3ccc(Br)o3)[nH]c2c1 | 10µM* | -15% | -12% | 2%
